Many of the other results were omitted from the sample, so hits are more common in it than they were.
Pf Dd2 inh: inhibitors of Plasmodium falciparum Dd2 growth; P. falciparum Dd2 growth, SYBR Green, 72 h; Potency, µM (doses to about 28.9 µM), usual class: inhibitors; hit rate 4.3% among 120,000; active means well fitted inhibition curve with a large enough effect; further: nearly all actives have a fitted effect of over 65% in size
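Infected erythrocytes (Dd2, 0.3% parasitemia, 2.5% hematocrit final) are added to compound in RPMI-1640/Albumax II medium, grown 72 h at 37C in low oxygen, then lysed with saponin/Triton-X containing SYBR Green and read by fluorescence.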
Large screens that a line does not name were inactive.

COc1ccccc1-c1nnc2n1C(C(=O)NC(C)C)CC2 (configuration not stated)	none
O=C(CN1CCCCCC1)N1CCC(N2C(=O)C3(CCCC3)C2c2ccccc2)CC1 (configuration not stated)	Pf Dd2 inh 4.47µM
COc1ccc(CN2C[C@H](O)C[C@H]2c2nc(-c3ccc(C)c(F)c3)no2)cc1	none
Cc1ccc(CN2CC(Oc3ccccc3C(=O)NC3CC3)C2)o1	none
CC1=C[C@@H](CN2CCCCC2)[C@H](C(C)C)C[C@H]1Cc1nnc(-c2cncn2C)o1	Pf Dd2 inh 7.9µM
Cc1c(Cl)cccc1NC(=O)c1oc2ccc(S(=O)(=O)N3CCC4(CC3)OCCO4)cc2c1C	Pf Dd2 inh 13µM
COc1ccccc1NC(=O)N1CCCC(Cn2cnc3cccnc32)C1 (configuration not stated)	none
CC(C)NC(=O)CCC1CCN(C(=O)c2ccccc2F)CC1	none
CC[C@@H]1[C@@H](NC(=O)CCc2c(C)nc3ncnn3c2C)[C@@H]2CCO[C@H]12	none
O=C(Nc1cccc2ccccc12)O[C@@H]1CO[C@H]2[C@@H]1OC[C@@H]2n1nnnc1Sc1ccccc1	none
Cc1ccc(-n2c(C3CCN(C(=O)c4ccc(C(C)(C)C)cc4)CC3)n[nH]c2=O)cc1	Pf Dd2 inh 4.5µM
CC(=O)c1ccc(N2CCN(c3ncnc4c3cnn4-c3cc(Cl)ccc3C)CC2)cc1	Pf Dd2 inh 11µM
O=C(c1cnc2c(c1)N([S+](=O)([O-])c1cccnc1)CCC2)N1CCC[C@@H]1c1ccc(F)cc1	none
Cc1nc(N2CCC(NC(=O)c3cc4ccccc4[nH]3)CC2)cc(C(F)(F)F)n1	Pf Dd2 inh 2µM
O=C(NCc1ccc(F)cc1)C1CCc2nnc(-c3ccc(Cl)cc3Cl)n21 (configuration not stated)	Pf Dd2 inh 3.2µM
CCCCOc1ccc(C(=O)Nc2sc3c(c2C(=O)OCC)CCCCC3)cc1	none
Cc1ccc(N2CC(NC(=O)c3ccc(S(=O)(=O)N4CCOCC4)cc3)CC2=O)cc1 (configuration not stated)	none
O=C(c1ccsc1)N1CCC2(CC1)CC(N(Cc1ccccc1)C1CC1)CCO2 (configuration not stated)	none
OC1(CN2CCCCC2)CCN(Cc2cccc(F)c2F)C1 (configuration not stated)	none
CN1[C@@H](CCC(=O)N2CCC(O)CC2)CNC(=O)[C@@H]2[C@H]1CCN2Cc1nc2ccccc2n1C	none
O=c1[nH]nc2n1CCN(Cc1ccc(F)c(Br)c1)CC2	none
NCCn1cc(C(=O)NC2C3CN4CCN(C3)CC2(c2ccccc2)C4)nn1 (configuration not stated)	none
CCCCN(Cc1ccccc1)Cc1cn[nH]c1-c1ccc(OC)cc1OC	Pf Dd2 inh 13µM
COc1ccc(-c2cnc([C@@H]3COCCN3Cc3ccc(C)cc3)[nH]2)cc1	none
Cc1ncsc1CN1CCCC(C(=O)NCc2ccccc2)CCNC(=O)CC1 (configuration not stated)	none
CC1(C)[C@H](Cc2cc(CN3CCOCC3)on2)C[C@@H]1NC(=O)Nc1ccc(F)cc1	none
COCCNC(=O)[C@H]1C[C@H](Oc2cccnc2)CN1C(=O)Cc1cccc(C)c1	none
c1ccc(-c2n[nH]c(CC3CCNC3)n2)cc1 (configuration not stated)	none
CCOc1cccc(CNC(=O)[C@H]2CCC[C@H]2NC(=O)c2ccc(OC)nc2)c1	none
O=C1NCc2ccccc2CC12CCN(Cc1ccccc1Cl)C2 (configuration not stated)	none
O=C(NCCc1ccccc1)c1ccc(CSc2nc3cccnc3n2Cc2ccccc2F)cc1	Pf Dd2 inh 8.9µM
CN(Cc1ccc(F)cc1)c1ccc2ncc(Nc3ccc4c(c3)OCO4)n2n1	none
Cc1cnc(C2CC2)n1CCNC(=O)NC1CCCCC1	none
CCN(CC)C(=O)[C@@H]1CCC[C@@H](NCc2nccs2)CN(C)C(=O)C1	none
CNC(=O)[C@H]1C[C@H](Oc2ccccc2)CN1C(=O)CCc1c[nH]c2ccccc12	none
COc1ccc(CNC(=O)N2CCC(c3noc(-c4cnccn4)n3)C2)cc1 (configuration not stated)	none
NC(=O)COc1ccc(C(=O)N[C@@H]2CN(C(=O)Nc3cccc(C(F)(F)F)c3)CCC[C@H]2O)cc1	none
Cn1nccc1C(=O)N1CCC(c2cc(-c3ccc(F)cc3)n[nH]2)CC1	none
COc1ccc(CC(=O)NCC(c2ccc(Cl)cc2)N2CCOCC2)cc1 (configuration not stated)	none
COc1ccccc1-c1nnc([C@H]2CCN(Cc3ccc(C(=O)O)cc3)C2)o1	none
COc1ccccc1NC(=O)CSc1nc(-c2ccc(C)cc2)nc2c1Cc1c(CO)cnc(C)c1O2	none
